Data as given in PubChem BioAssay (EPA / NIEHS).
Inconclusive results are not listed. Active and inactive are the calls of the source. The calls were made as follows, unless noted: active = hit-call score of the fitted dose curve at least 0.9, where 1 is the maximum; inconclusive = response in the unintended direction; inactive = score below 0.9.

Molecular target: Ratio of Nucleoli Translocation and Cytoplasm, AR (gene 367) (UniProt P10275)
Test: UPITT_HCI_U2OS_AR_TIF2_Nucleoli_Cytoplasm_Ratio_Antagonist: University of Pittsburgh U2OS Androgen Receptor-Transcriptional Intermediary Factor 2 (AR-TIF2) Antagonism High Content Imaging Assay for Ratio of Nucleoli Translocation and Cytoplasm (AID 2283999);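 also: antagonists lower the DHT-driven ratio of nucleolar to cytoplasmic red signal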
Details: not given
Procedure, shortened: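 This antagonist-mode endpoint tracks AR-RFP localisation, the nucleolus-to-cytoplasm intensity ratio, in TIF2-GFP-coexpressing U2OS cells. DMSO stays at or below 0.5%; testing spans 20 uM single-dose and 0.195–50 uM series, with DHT setting the activity baseline.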

Sequence of Ratio of Nucleoli Translocation and Cytoplasm, AR (gene 367) (P10275 whole entry, looked up): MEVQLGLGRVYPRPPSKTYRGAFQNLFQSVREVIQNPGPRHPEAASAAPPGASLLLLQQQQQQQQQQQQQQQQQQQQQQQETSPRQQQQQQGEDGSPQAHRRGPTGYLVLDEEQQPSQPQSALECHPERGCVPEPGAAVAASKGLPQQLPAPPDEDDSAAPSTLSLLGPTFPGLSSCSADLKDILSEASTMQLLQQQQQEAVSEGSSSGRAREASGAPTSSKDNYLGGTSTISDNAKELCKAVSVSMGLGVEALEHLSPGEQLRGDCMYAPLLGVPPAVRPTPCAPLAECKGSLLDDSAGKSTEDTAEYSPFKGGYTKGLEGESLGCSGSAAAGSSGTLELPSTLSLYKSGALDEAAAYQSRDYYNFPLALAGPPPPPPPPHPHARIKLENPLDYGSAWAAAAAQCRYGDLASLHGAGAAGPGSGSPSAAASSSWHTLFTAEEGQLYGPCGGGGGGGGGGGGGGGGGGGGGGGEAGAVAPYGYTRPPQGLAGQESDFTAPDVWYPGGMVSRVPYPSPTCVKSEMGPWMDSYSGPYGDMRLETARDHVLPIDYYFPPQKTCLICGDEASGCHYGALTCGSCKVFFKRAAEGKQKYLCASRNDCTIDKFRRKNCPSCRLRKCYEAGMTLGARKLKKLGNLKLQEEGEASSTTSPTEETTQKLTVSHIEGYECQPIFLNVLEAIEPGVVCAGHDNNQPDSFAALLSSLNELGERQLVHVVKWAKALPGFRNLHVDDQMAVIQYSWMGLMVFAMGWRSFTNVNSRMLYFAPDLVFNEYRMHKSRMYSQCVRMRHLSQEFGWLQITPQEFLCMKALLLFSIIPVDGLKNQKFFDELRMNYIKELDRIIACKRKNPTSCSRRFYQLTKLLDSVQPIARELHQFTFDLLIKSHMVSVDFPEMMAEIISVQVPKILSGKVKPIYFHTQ

Structure (SMILES) | AC50 | outcome
O=C(CCl)Nc1ccccc1 | 26.3 µM (active) | 
CC(C)N(C(=O)CCl)c1ccccc1 | 11.4 µM (active) | 
O=S1OC[C@@H]2[C@H](CO1)[C@]1(Cl)C(Cl)=C(Cl)[C@@]2(Cl)C1(Cl)Cl (stereo partly specified) |  | inactive
C=CC(Cl)CCl (stereo unspecified) |  | inactive
CC(=Cc1ccccc1)[N+](=O)[O-] | 0.845 µM (active) | 
CNC(=O)O/N=C/C(C)(C)S(C)(=O)=O |  | inactive
O=[N+]([O-])c1ccc(Cl)c([N+](=O)[O-])c1 | 2.39 µM (active) | 
O=C1c2ccccc2C(=O)C1C(=O)C(c1ccccc1)c1ccc(Cl)cc1 (stereo unspecified) |  | inactive
O=S1(=O)OC(c2cc(Br)c(O)c(Br)c2)(c2cc(Br)c(O)c(Br)c2)c2ccccc21 |  | inactive
O=C(NC(=O)c1c(F)cccc1F)Nc1cc(Cl)c(OC(F)(F)C(F)C(F)(F)F)cc1Cl (stereo unspecified) |  | inactive
N#CCC#N |  | inactive
CCOP(=S)(OCC)OP(=S)(OCC)OCC |  | inactive
COCCl |  | inactive
OC(Cc1ccccc1Cl)(Cn1[nH]cnc1=S)C1(Cl)CC1 (stereo unspecified) |  | inactive

Molecular target: Ratio of Nucleoli Translocation and Cytoplasm, AR (gene 367) (UniProt P10275)
Test: UPITT_HCI_U2OS_AR_TIF2_Nucleoli_Cytoplasm_Ratio_Agonist: University of Pittsburgh U2OS Androgen Receptor-Transcriptional Intermediary Factor 2 (AR-TIF2) Agonism High Content Imaging Assay for Ratio of Nucleoli Translocation and Cytoplasm (AID 2284000);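 also: hits raise the red nucleolar to cytoplasm ratio above vehicle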
Details: not given
Procedure, shortened: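 Primary screen at 20 uM final (0.2% DMSO), then triplicate confirmation and dose-response from 0.195 to 50 uM final (0.5% DMSO). Cells: U2OS with AR-RFP and TIF2-GFP. Endpoint is the nucleoli/cytoplasm red-fluorescence ratio, gain-of-signal vs DMSO.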

Structure (SMILES) | outcome | AC50
O=C(CCl)Nc1ccccc1 | inactive | 
CC(C)N(C(=O)CCl)c1ccccc1 | inactive | 
O=C(O)COc1cc(Cl)c(Cl)cc1Cl | inactive | 
C=CC(Cl)CCl (stereo unspecified) | inactive | 
CC(=Cc1ccccc1)[N+](=O)[O-] | inactive | 
CNC(=O)O/N=C/C(C)(C)S(C)(=O)=O | inactive | 
O=[N+]([O-])c1ccc(Cl)c([N+](=O)[O-])c1 |  | 13.1 µM (active)
O=C1c2ccccc2C(=O)C1C(=O)C(c1ccccc1)c1ccc(Cl)cc1 (stereo unspecified) | inactive | 
O=C(NC(=O)c1c(F)cccc1F)Nc1cc(Cl)c(OC(F)(F)C(F)C(F)(F)F)cc1Cl (stereo unspecified) | inactive | 
CCOP(=S)(OCC)OP(=S)(OCC)OCC | inactive | 
Cc1cc(Cl)ccc1OCCCC(=O)O | inactive | 
O=C(N[C@H]1CN2CCC1CC2)c1ccc2c(c1)OCCO2 | inactive | 
COCCl | inactive | 
OC(Cc1ccccc1Cl)(Cn1[nH]cnc1=S)C1(Cl)CC1 (stereo unspecified) | inactive | 

System: not listed separately
Test: CCTE_Simmons_MITO_max_resp_rate: CCTE's HepG2 Seahorse XF Respirometric Screening Assay at Maximal Respiratory State [uncoupled], Simmons Lab (AID 2284002; active = hit-call score of the fitted dose curve at least 0.9, where 1 is the maximum; inactive = score below 0.9)
Details: actives raise or lower the signal
Procedure, shortened: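 Read-out is oxygen consumption rate at maximal respiration, taken after FCCP uncoupling of compound-treated HepG2 cells. Seven final concentrations from 125 nM to 100 uM were tested, each in three biological replicates.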

Structure (SMILES) | AC50 | outcome
Oc1cc(Cl)c(Cl)cc1Cl | 75.4 µM (active) | 
Oc1c(Cl)cc(Cl)cc1Cl |  | inactive
O=C(O)C1(c2ccc3c(c2)OC[C@H](Cc2ccc(-c4ccccc4)cc2)[C@H]3O)CCCC1 | 8.48 µM (active) | 
